Compound activity: PubChem, several laboratories
LYPLA2 inh: LYPLA2 inhibitors, primary screen, counter-screen for PME1 inhibitor project, biochemical, fluorescence polarization, FP-Rh probe ABPP; Acyl-protein thioesterase 2 (Homo sapiens), O95372; recombinant LYPLA2; inhibition, % at 5.9 µM; hit rate 0.38% among 320,000; AID 2177, 2009;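 active = inhibition above the screen-wide mean plus 3 SD, limit set per campaign, cut at about 26% in these data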
PREPL inh: PREPL enzyme inhibitors, primary screen, biochemical, fluorescence polarization | recombinant PREPL, fluorescence polarization activity-based probe | hit rate 0.68% among 320,000 | AID 2751, 2010 | inhibition, % at 5.96 µM; in the data active = inhibition above about 43%
LYPLA1 inh: LYPLA1 inhibitors, primary screen, counter-screen for PME1 inhibitor project, biochemical, fluorescence polarization, FP-Rh probe ABPP; Acyl-protein thioesterase 1 (Homo sapiens), O75608; recombinant LYPLA1; inhibition, % at 5.9 µM; hit rate 0.16% among 320,000;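 active = inhibition above the mean of all tested compounds plus 3 SD, set per campaign, cut at about 14% in these data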;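 note: inhibitors block serine hydrolase probe labeling of LYPLA1 so polarization falls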
Hck Nef HTS: inhibitors of Nef-activated human Hck kinase, primary screen, biochemical, Z-Lyte FRET, 384-well, Hck-YEEI | Tyrosine-protein kinase HCK (Homo sapiens), P08631 | Recombinant Hck-YEEI plus Nef, Z-Lyte FRET kinase assay | inhibition, % at 20 µM | hit rate 0.68% among 220,000;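 active = Hck-Nef kinase inhibition above about 50%, limit read from the data; inactive = inhibition below that limit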
Rin1-Abl PPI inh: inhibitors of Rin1-Abl protein binding, primary screen, biochemical, TR-FRET. Tyrosine-protein kinase ABL1 (Homo sapiens) + Ras and Rab interactor 1 (Homo sapiens), …. inhibition, % at 7.35 µM. hit rate 0.4% among 360,000. AID 588664, 2011; in the data active = inhibition above about 5%, passing the limit was not always enough
p97 ATPase inh: inhibitors of human p97 ATPase, primary screen, biochemical; recombinant p97 ATPase, Kinase-Glo ATP luminescence, 3 h; inhibition, % at 8 µM; hit rate 0.42% among 220,000; in the data active = inhibition above about 15%
Target sequence (P55072 whole entry, looked up): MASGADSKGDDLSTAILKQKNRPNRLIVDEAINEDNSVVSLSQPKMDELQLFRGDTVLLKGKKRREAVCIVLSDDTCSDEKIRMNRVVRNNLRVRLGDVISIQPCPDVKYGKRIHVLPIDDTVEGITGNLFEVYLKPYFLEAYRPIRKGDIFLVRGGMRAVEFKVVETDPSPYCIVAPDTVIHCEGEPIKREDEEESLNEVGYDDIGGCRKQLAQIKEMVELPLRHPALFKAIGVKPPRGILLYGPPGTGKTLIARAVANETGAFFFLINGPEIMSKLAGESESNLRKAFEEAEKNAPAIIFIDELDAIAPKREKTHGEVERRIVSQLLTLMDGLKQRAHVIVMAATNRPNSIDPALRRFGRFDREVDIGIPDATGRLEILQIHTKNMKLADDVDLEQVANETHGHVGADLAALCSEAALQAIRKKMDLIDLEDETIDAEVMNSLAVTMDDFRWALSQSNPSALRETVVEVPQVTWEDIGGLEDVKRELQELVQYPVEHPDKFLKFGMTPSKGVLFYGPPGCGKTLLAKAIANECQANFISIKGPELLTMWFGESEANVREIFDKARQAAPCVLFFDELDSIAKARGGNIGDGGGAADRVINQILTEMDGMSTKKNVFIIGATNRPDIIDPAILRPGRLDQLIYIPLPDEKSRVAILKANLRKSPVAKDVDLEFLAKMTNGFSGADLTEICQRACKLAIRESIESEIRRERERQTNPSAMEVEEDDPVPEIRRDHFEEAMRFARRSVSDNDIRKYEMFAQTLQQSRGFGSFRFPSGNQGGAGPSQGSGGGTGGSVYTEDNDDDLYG
LYPLA1 confirm: LYPLA1 inhibitors, retest, confirmation, counter-screen for PME1 inhibitor project, biochemical, fluorescence polarization, FP-Rh probe ABPP | recombinant LYPLA1 | hit rate 69% among 480 | inhibition, % at 5.9 µM | shares compounds with LYPLA1 inh;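 active = mean inhibition across replicates above the hit cutoff set in the primary screen, cut at about 15% in these data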;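 note: loss of FP-Rh probe labeling of LYPLA1 seen as lower polarization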
Hits are given with their value; i = inactive; nt = not tested or not shown. This is a sample that favours compounds with a hit; in the whole collection about 1.7% have one here.

SMILES	LYPLA2 inh	PREPL inh	LYPLA1 inh	Hck Nef HTS	Rin1-Abl PPI inh	p97 ATPase inh	LYPLA1 confirm
CCOc1ccc2noc3c2c1C(=O)c1ccccc1-3	i	i	20	i	i	i	i
Cc1nc(S/C(=C/c2ccc(-c3ccc(C(=O)O)cc3)o2)C(=O)O)n[nH]1	i	i	i	i	i	i	nt
Cn1ncc(Cl)c1C(=O)Nc1sc2c(c1C(N)=O)CCC2	i	i	29	i	i	i	i
COc1ccc(-n2cc(-c3ccccc3)c3c(NN4CCOCC4)ncnc32)cc1	i	i	14	i	i	i	27
COc1ccc(/C=C2/SC(=S)N(CCCC(=O)Nc3ccccc3C(=O)O)C2=O)cc1	i	i	20	nt	i	nt	19
CCCCc1cc(=O)oc2cc(OCc3cc(OC)c(OC)c(OC)c3)c(Cl)cc12	i	i	16	i	i	i	27
O=C1/C(=C/c2cccc([N+](=O)[O-])c2)Oc2cc(O)ccc21	i	i	17	nt	i	nt	15
C#CCOCCOCCOCCNc1nc(N2CCN(C(=O)CCCCCCCCCCNC(=O)[C@@H](CCSC)n3cc(CCO)nn3)CC2)nc(N2CCN(C(=O)CCCCCCCCCCNC(=O)[C@@H]([C@H](C)O)n3cc(C)nn3)CC2)n1	i	i	i	nt	i	nt	nt
CCc1nc2c(OCc3cccc(Cl)c3)cccn2c1N(C)C(=O)c1ccc(OC)cc1	nt	nt	nt	nt	i	nt	nt
Cc1ccc(NC(=O)c2ccc(OCC3CCCO3)cc2)nc1 (stereo not given)	i	i	i	nt	i	nt	nt
CCC(C)[C@H](NC(=O)[C@@H]1Cc2c([nH]c3ccccc23)C2c3ccccc3C(=O)N21)C(=O)NCC1CCCO1 (stereo not given in full)	i	i	i	nt	i	nt	nt
COc1ccc(CC(=O)Nc2ccc(S(=O)(=O)N3CCC(C)CC3)cc2)c(OC)c1	i	i	17	nt	i	nt	i
CCOC(=O)C1CCN(S(=O)(=O)c2ccc3c(c2)CC(C)N3C(=O)C2CCC2)CC1 (stereo not given)	i	i	16	nt	i	nt	24
CCOc1ccc(OCCCC(=O)N(C)CC(=O)Nc2ccc(N3CCOCC3)cc2)cc1	i	i	i	nt	i	nt	nt
Cc1ccc(-c2nn(-c3ccccc3)cc2C=C2C(=O)CC(C)(C)CC2=O)cc1	i	i	i	i	i	i	nt
O=C(CCc1ccccc1)Nc1ccc(S(=O)(=O)NC2=NCCCCC2)cc1	nt	i	nt	nt	i	nt	nt
O=C(NC1CCSc2ccccc21)c1cc([N+](=O)[O-])ccc1N1CCOCC1 (stereo not given)	i	i	i	nt	i	nt	nt
COc1ccc(CNS(=O)(=O)c2ccc(-c3ccc(=O)[nH]n3)s2)cc1OC	i	i	i	nt	i	nt	nt
O=C(O)c1cc(Cl)ccc1-c1ccc(/C=C/c2cc(C(F)(F)F)[nH]c(=O)n2)o1	31	i	18	i	i	i	i
CCn1c2ccccc2c2nnc(SCc3ccc(C(=O)OC)o3)nc21	i	i	15	i	i	i	22
CCN(c1ccccc1)S(=O)(=O)c1ccc(OC)c(NC(=O)CN(C)C)c1	i	i	15	i	i	i	i
Cc1ccc2[nH]c3c(NCc4ccco4)ncnc3c2c1	i	i	i	i	i	i	nt
COC(=O)CCCC(=O)N1CCCC(C(=O)c2ccc(-c3ccccc3)cc2)C1 (stereo not given)	i	i	21	nt	i	nt	29
Cc1ccc(/C=N/Nc2nc(N3CCOCC3)nc(N3CCOCC3)n2)o1	i	i	i	i	i	i	nt
CCOC(=O)c1ccc(Oc2c(C)oc3c(CN4CCN(C)CC4)c(O)ccc3c2=O)cc1	i	i	17	i	i	i	17
SMILES	LYPLA2 inh	PREPL inh	LYPLA1 inh	Hck Nef HTS	Rin1-Abl PPI inh	p97 ATPase inh	LYPLA1 confirm
CC1(C(=O)NS(=O)(=O)c2cccc(C#N)c2)CCN1C(=O)Cc1ccc(-c2ccccc2)cc1 (stereo not given)	nt	nt	nt	nt	i	nt	nt
CN(Cc1ccccc1)C(=O)c1ccc(NC(=O)C2CCCN(C(=O)OC(C)(C)C)C2)cc1 (stereo not given)	nt	i	nt	nt	i	nt	nt
O=C(O)C1Nc2c(Cl)cc(Cl)cc2C2C=CCC12 (stereo not given)	i	i	i	nt	i	nt	nt
O=C(O)CCCNc1cc(N2CCN(C(=O)c3ccco3)CC2)c2noc3c2c1C(=O)c1ccccc1-3	i	i	18	nt	i	nt	18
CC(/C=N/NC(=O)Cc1cccn1C)=C\c1ccco1	i	i	i	i	i	i	nt
COc1ccc(C(=O)NCc2nnc(SCC(=O)c3ccccc3)n2C)cc1OC	i	i	i	nt	i	nt	nt
Cc1nc(S/C(=C/c2ccc(-c3ccc(Cl)cc3)o2)C(=O)O)n[nH]1	i	i	20	i	i	i	19
Cn1c(=O)[nH]c(=O)c2c1nc(N1CCOCC1)n2CCSc1nnnn1-c1ccccc1	i	i	i	i	i	i	nt
COc1ccc(C2CC(c3ccc(F)cc3)Nc3nc(N)nn32)cc1 (stereo not given)	i	i	i	i	i	i	nt
CCCCCCCCCCCCCCCC[n+]1ccc(/C=N/O)cc1	i	i	15	112	i	i	20
COc1ccccc1/C=C/C=N/N1CCN(Cc2ccccc2)CC1	i	i	19	i	i	i	i
CCOC(=O)c1cnc(SCC(=O)Nc2ccc(N3CCOCC3)c(Cl)c2)nc1N	i	i	16	i	i	i	26
CC1CCCC(NC(=O)CCn2c(=S)oc3ccccc32)C1C (stereo not given)	i	i	i	i	i	i	nt
COc1ccc(C(=O)OCC(=O)c2c(N)n(C)c(=O)n(C)c2=O)cc1OC	i	i	i	i	i	i	nt
O=c1[nH]c(O)c(/C=C2\C=Nc3ccc(Br)cc32)[nH]1	i	i	36	nt	i	nt	40
COc1cc(OC)c(OC)cc1/C=C1\Oc2cc(OCC(=O)N3Cc4ccccc4C[C@H]3C(=O)O)ccc2C1=O	i	i	25	nt	i	nt	22
Cc1ccc(NC(=O)C2CCN(C(=O)OC(C)(C)C)CC2)cc1S(=O)(=O)N1CCCCC1	i	i	i	nt	i	nt	nt
CSc1ccccc1NC(=O)c1ccc(N2CCCC2=O)cc1	i	i	i	nt	i	nt	nt
O=c1[nH]c(/C=C\c2cccc(O)c2)nc(O)c1[N+](=O)[O-]	i	i	i	nt	i	nt	nt
COC(=O)C1(CC2CC(c3cccc(Br)c3)=NO2)CCN(C(=O)OC(C)(C)C)CC1 (stereo not given)	i	i	24	nt	i	nt	31
CCCOc1c(Br)cc(C2C3=C(CCCC3=O)N(CC)C3=C2C(=O)CCC3)cc1OC	i	i	i	i	i	i	nt
O=S(=O)(c1ccc2c(c1)OCCO2)N1CCCN(S(=O)(=O)c2c(F)cccc2F)CC1	i	i	i	nt	i	nt	nt
CCOC(=O)c1c(NC(=O)CSc2ncnc3ccccc23)sc(C(C)=O)c1C	i	i	16	i	i	i	i
CCOC(=O)c1c(C)[nH]c(C(=O)OCC(=O)Nc2sc(C(=O)N(C)C)c(C)c2C(=O)OCC)c1C	i	i	47	nt	i	nt	74
CN(CC(=O)Nc1ccc(F)cc1)C(=O)C1CCCC1	i	i	i	nt	i	nt	nt
